# Source: PubChem BioAssay (National Center for Advancing Translational Sciences (NCATS))
# Hits are enriched below; roughly 13% of the tested compounds scored in any of these assays.
# HCV inhibitor: blocks hepatitis C virus; Huh7.5.1 HCVcc-Cre infection, luciferase reporter, 44 h; Potency, µM (titrated, usually from 41.8 µM), for inactives: at the highest dose activity change, negative = inhibition, actives largely listed as inhibitors; 340,000 tested, 3.4% active; AID 651820; note: potency is the fitted concentration of half-maximal effect
#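 Reporter virus HCVcc-Cre (~0.5 moi) infects cells exposed to compound; seeding density 1,000 cells/well with 4 h settling beforehand. Luminescence, 15 sec read, taken 44 h post-infection following a 15 min RT substrate incubation.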
# HCMV antiviral: human cytomegalovirus inhibition; HFF cells, HCMV-luciferase reporter, 72 h; active compounds read low; activity change, negative = inhibition, % at 57.5 µM; 410,000 tested, 4.5% active; in the data active = activity change below about -60%; inconclusive = no clear call, values can overlap the other calls; inactive = above about -39%
#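 Two-dose cell screen: HFF monolayers treated with compounds and infected with luciferase-expressing HCMV at 1 PFU/cell, 72 h at 37C, then lysed for luciferase measurement.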
# Pf growth 48h: inhibits P. falciparum growth in the first generation, 48 h. 310,000 tested, 5.9% active. Potency, µM (highest dose often 28.7 µM), for the others: at the top dose activity change, negative = inhibition, hits mostly inhibitors. P. falciparum luciferase growth in erythrocytes, 48 h; note: potency is the fitted concentration of half-maximal effect
#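 In quantitative HTS format, infected erythrocytes bearing luciferase-reporter parasites were treated for a single generation at 37 C. Luminescence after adding detection reagent served as the growth measure.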
# Pf growth 96h: P. falciparum growth inhibition at 96 hour, primary screen for plastid delayed-death inhibitors. P. falciparum luciferase reporter growth, 96 h. Potency, µM (titrated, usually from 28.7 µM), without a hit: at the top dose activity change, negative = inhibition, most hits filed as inhibitors. 320,000 tested, 6.9% active. AID 504834; note: potency is the fitted concentration of half-maximal effect
#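 Plates of compound plus infected erythrocytes (2% hematocrit, 0.05% parasitemia final) incubate 96 hours, 37 C, 5% CO2. Detection reagent added; reduced luminescence from the parasites' luciferase reporter flags inhibition.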
# Starred values were filed as active, the others as inactive; ? = inconclusive; · = no result given. Unless noted, calls come from the whole dose curve; as a rule, active = well fitted inhibition curve with a large enough effect; inconclusive = small, poorly fitted or top-dose-only effect, or another doubt; inactive = no such curve, though single readings can be large or run the other way. % is set by controls: 0 for no effect and ±100 for the full control effect.
SMILES,HCV inhibitor,HCMV antiviral,Pf growth 48h,Pf growth 96h
CC1=C(C(=O)OC(C)C)C(C)NC(=O)N1 (configuration not stated),15%,-19,0%,9.3µM*
COC(=O)C(NC(=O)OCc1ccccc1)(c1ccc(Cl)cc1)C(Nc1ccccc1)c1ccccc1 (configuration not stated),·,24,·,·
COc1ccccc1Nc1nnc(SCC(=O)N2CCCC2)s1,7%,111,-13%,·
COc1ccc(CNC(=O)C(c2ccncc2)N(C(=O)Cc2cccs2)c2ccccc2C)cc1 (configuration not stated),-9%,12,?,7%
CCC(C(=O)NCCc1c[nH]c2ccc(C)cc12)c1ccccc1 (configuration not stated),?,10,?,15µM*
COc1cccc(-c2c(-c3cc(OC)cc(OC)c3)n(C)c3ccc(-c4ccc(OC)nc4)cc23)c1,-2%,1,?,?
Cc1c(Cl)c([N+](=O)[O-])nn1CC(=O)NC1CCCCC1,10%,-4,-2%,?
CNC(=O)C1CCC(Cn2c(=O)c3sccc3n(CC(=O)N3CCCC3)c2=O)CC1 (configuration not stated),·,-12,·,·
Cc1ccc(NC(=O)C2CCN(C(=O)OC(C)(C)C)CC2)cc1S(=O)(=O)N1CCCCC1,?,-27,13µM*,?
CCN(CC)c1ccc(S(=O)(=O)N2CCOCC2)cc1NC(=O)CN1C(=O)NC2(CCC(C)CC2)C1=O (configuration not stated),-23%,2,?,13µM*
Clc1ccc(OCCCN2CCCC2)cc1Cl,?,10,-7%,-19%
COc1cccc2sc(N3CCN(C(=O)c4ccc([N+](=O)[O-])o4)CC3)nc12,7.9µM*,·,0.83µM*,0.74µM*
Cc1cc(NC(=O)CCC(=O)N(c2ccccc2)C(C(=O)NC2CCCC2)c2cccs2)no1 (configuration not stated),-20%,3,?,·
O=C(Cc1ccccc1)NNc1c2ccccc2nc2ccccc12,?,-67*,-12%,81%
CCOc1cc(NS(=O)(=O)c2ccccc2)c(OCC)cc1NC(=O)c1ccco1,-7%,-101*,-13%,·
Cc1sc2ncnc(NCC(O)c3ccc([N+](=O)[O-])cc3)c2c1C (configuration not stated),11µM*,-79*,9.3µM*,?
O=C(NNC(=O)C12CC3CC(CC(C3)C1)C2)c1ccccc1O,11%,-9,?,?
C[C@H](O)[C@@H]1C(=O)N2CCc3ccc(N4CCN(C)CC4)cc3[C@@H]2C[C@@H]1N(C)C(=O)Nc1cc(Cl)cc(Cl)c1,?,-4,·,·
CCOC(=O)N1CCN(C(=O)CN2C(=O)NC(C)(c3ccc4ccccc4c3)C2=O)CC1 (configuration not stated),5%,-11,12µM*,?
NC(=O)CCCSc1nc2ccccc2[nH]1,14%,-15,3%,16%
Cc1cccc(CNC(=O)c2ccc3nc(-c4ccccc4)c(-c4ccccc4)nc3c2)c1,·,2,·,·
COc1ccc(-n2c(C)cc(/C=C3\C(=N)N4N=C(CC(=O)N5CCOCC5)SC4=NC3=O)c2C)cc1,-5%,-26,13µM*,13µM*
Cc1cc(Cl)c(S(=O)(=O)NCC2CCCO2)cc1OCC(=O)NC1CCCCC1 (configuration not stated),12%,-93*,·,5.9µM*
Cc1ccc(C(C(=O)NC2CCCCC2)N(Cc2ccco2)C(=O)Cc2c[nH]c3ccccc23)o1 (configuration not stated),?,-25,13µM*,?
Cc1ccc(CSc2cn(CC(=O)N3CCCCCC3)c3ccccc23)cc1,·,18,·,·
SMILES,HCV inhibitor,HCMV antiviral,Pf growth 48h,Pf growth 96h
O=C(c1cccs1)N1CCCc2cc(NS(=O)(=O)c3ccc(Cl)cc3)ccc21,·,-33,·,·
COc1ccc(C(NC(=O)C(C)C)c2ccc3cccnc3c2O)cc1 (configuration not stated),2µM*,-99*,?,?
COc1ccc(N2CCN(c3c4c(nc5nncn35)CCC4)CC2)cc1,·,-70*,·,·
CCOC(=O)c1c(-c2ccc(C)o2)csc1NC(=O)CN1CCC(C(N)=O)CC1,4.5µM*,-3,?,?
COc1ccc(-c2sc3cc(OC)c(OC)cc3c2C#CC2(O)CCCCC2)cc1,16µM*,9,?,?
O=[N+]([O-])c1c2ccccc2cc2ccccc12,?,·,2.6µM*,?
O=C(CN1C(=O)COc2ccc(S(=O)(=O)Nc3ccccc3)cc21)NCc1ccccc1Cl,·,-106*,·,·
COc1ccc(C)cc1NC(=O)CN1C(=O)COc2ccc(C)cc21,-18%,-10,-10%,5.2µM*
Cc1noc(/C=C/c2cccs2)c1S(=O)(=O)N1CCC(C(=O)NCc2ccccc2Cl)CC1,·,23,·,·
CC(C)[C@@H](C(=O)N[C@@H](Cc1ccccc1)C(=O)O)N1C(=O)N2CCc3c([nH]c4ccccc34)[C@@]2(C)C1=O,2%,11,?,-21%
COC(=O)c1ccc(NC(=O)Nc2ccc(F)c(Cl)c2)cc1,11µM*,35,·,-60%
c1ccc(CN2CCCC3CC2c2ccccc23)cc1 (configuration not stated),·,28,·,·
COc1ccc(N2CCN(c3nc4ccccc4n4c(C)nnc34)CC2)cc1,·,-11,·,·
Cc1ccc(NS(=O)(=O)c2cc(C(=O)NCc3cccnc3)ccc2C)cc1,·,-35,-20%,8.3µM*
COc1ccc(S(=O)(=O)Nc2ccccc2C(=O)Nc2nc(-c3ccc(F)cc3)cs2)cc1OC,?,-76*,3.3µM*,?
CCOc1ccc(CNC(=O)Nc2ccc3c(c2)N(C)C(=O)c2ccccc2S3)cc1,·,-62*,·,·
COc1ccc(CNS(=O)(=O)c2ccccc2Br)c(OC)c1,·,12,·,·
CCc1ccccc1NC(=O)CN(c1ccccc1OC)S(=O)(=O)c1ccc(C)cc1,·,-8,·,·
CC(C)(C)OC(=O)N1CCC(c2c(C(=O)NCCN3CCOCC3)cnn2-c2cccc(Cl)c2)CC1,·,-7,·,·
CCOc1ccc2nc(Cl)c(C3CC(c4ccco4)=NN3S(=O)(=O)c3ccccc3)cc2c1 (configuration not stated),?,28,?,7.4µM*
CN(CP(=O)(O)C(O)c1ccccc1)S(C)(=O)=O (configuration not stated),14%,-88*,·,-4%
COc1ccc(OC)c(CNC(=O)Nc2cn(CC(C)C)c(=O)c3ccccc23)c1,·,-5,·,·
COc1cccc(CNC(=O)Cc2c(C)c3c(cc(C)c4c(C)coc43)oc2=O)c1,·,-20,·,·
